Experimental data from PubChem BioAssay (EPA / NIEHS).
Inconclusive results are not listed. The source made the active and inactive calls. Rule for the calls: active = hit-call score of the fitted dose curve at least 0.9, where 1 is the maximum; inconclusive = response in the unintended direction; inactive = score below 0.9.

What follows are compounds tested against Cellular tumor antigen p53 (Homo sapiens) (UniProt P04637) (assay: TOX21_p53_BLA_p4_ratio: Tox21 HCT-116 p53 Agonism Beta-lactamase Assay, Ratio, Phase 4 (AID 2283601)).
In short: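 HCT-116 p53 beta-lactamase reporter cells (4000/well) preincubated 5 h, then compound (217-fold dilution of DMSO stock) for 16 h at 37C. CCF4-AM substrate added 2 h at room temperature; 460/530 nm emission ratio fitted upward versus DMSO.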

Sequence of Cellular tumor antigen p53 (Homo sapiens) (P04637 whole entry, looked up): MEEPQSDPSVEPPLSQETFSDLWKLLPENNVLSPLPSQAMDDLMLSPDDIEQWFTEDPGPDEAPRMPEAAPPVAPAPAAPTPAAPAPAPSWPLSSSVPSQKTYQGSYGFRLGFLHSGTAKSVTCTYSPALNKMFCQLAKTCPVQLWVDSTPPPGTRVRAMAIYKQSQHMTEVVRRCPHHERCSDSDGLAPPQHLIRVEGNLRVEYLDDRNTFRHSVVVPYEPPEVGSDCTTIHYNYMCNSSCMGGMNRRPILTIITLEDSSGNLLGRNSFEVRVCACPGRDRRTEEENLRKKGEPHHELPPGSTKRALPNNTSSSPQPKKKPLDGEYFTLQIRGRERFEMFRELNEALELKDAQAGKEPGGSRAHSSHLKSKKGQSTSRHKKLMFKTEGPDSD

Q: `Nc1cccc(S(=O)(=O)O)c1` was tested. Which outcome did it give?
A: inactive

Q: Which outcome does the source give for `CCC(CC)(CC(=O)Nc1cccc(/C=C/c2nc(C3CCC3)cs2)c1)C(=O)O` here?
A: inactive

Q: `Clc1ccc2c(c1)CCc1cccnc1C2=C1CCNCC1` was tested. Which outcome did it give?
A: inactive

Q: `C=Cc1ccccc1` was tested. Which outcome did it give?
A: inactive

Q: For `CCCCC(CC)COC(=O)C(C#N)=C(c1ccccc1)c1ccccc1` (centres undefined), which outcome is on record?
A: inactive

Q: For `Cc1cc(N)c2cc(NC(=O)Nc3ccc4nc(C)cc(N)c4c3)ccc2n1`, which outcome is on record?
A: inactive

Q: For `CC(C)OC(=O)C(C)N(C(=O)c1ccccc1)c1ccc(F)c(Cl)c1` (centres undefined), which outcome is on record?
A: inactive

Q: For `CC(C)CN(C[C@@H](O)[C@H](Cc1ccccc1)NC(=O)O[C@H]1CO[C@H]2OCC[C@H]21)S(=O)(=O)c1ccc(N)cc1`, which outcome is on record?
A: inactive

Q: Which outcome does the source give for `O=C1c2ccccc2Cc2ccccc21` here?
A: inactive

Q: With `Cc1c(O)c(=O)ccn1C` as the compound, how does the outcome read?
A: inactive

Q: `CCCC1([C@H](O)C/C=C/[C@H]2[C@H](O)CC(=O)[C@@H]2CCCCCCC(=O)OC)CCC1` was tested. Which outcome did it give?
A: inactive

Q: For `CCCCCCCCCCCCCCCC[N+](C)(C)CCN(Cc1ccc(OC)cc1)c1ncccn1`, which outcome is on record?
A: inactive

Q: With `COc1cc(NC(C)CCCN)c2ncccc2c1` (centres undefined) as the compound, how does the outcome read?
A: inactive

Q: For `O=C(O)COc1ccc(C(=O)c2cccs2)c(Cl)c1Cl`, which outcome is on record?
A: inactive

Q: How did the outcome turn out when `CC(C)N1CCN(c2ccc(OC[C@H]3CO[C@](Cn4cncn4)(c4ccc(Cl)cc4Cl)O3)cc2)CC1` was run?
A: inactive

Q: How did the AC50 turn out when `COc1cc2c(cc1OC)-c1cc(=Nc3c(C)cc(C)cc3C)n(C)c(=O)n1CC2` was run?
A: 36.6 µM (active)

Q: How did the outcome turn out when `Nc1nc(-c2ccccc2)c(Br)c(=O)[nH]1` was run?
A: inactive

Q: For `Cc1cc(CC(=O)O)c(C)n1-c1ccc(Cl)cc1`, which outcome is on record?
A: inactive

Q: `c1ccncc1` was tested. Which outcome did it give?
A: inactive
